According to PubChem BioAssay AID504452 (The Scripps Research Institute Molecular Screening Center, 2011):
The source made the active and inactive calls. No stated cut-off is given here; in the data, active means activation above about 85%; inactive means the rest.

target: Peroxisome proliferator-activated receptor gamma (Homo sapiens) (UniProt P37231); assay: PPARg partial agonist activation, primary screen, cell-based, luciferase reporter, luminescence (AID 504452); settings: at 5 µM, stronger effect = higher value; activation (% of full agonist control): measured here: relative to full agonist control;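 further: Cos-1 cells carrying PPARgamma and a response element luciferase reporter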
Sequence (P37231 whole entry, looked up): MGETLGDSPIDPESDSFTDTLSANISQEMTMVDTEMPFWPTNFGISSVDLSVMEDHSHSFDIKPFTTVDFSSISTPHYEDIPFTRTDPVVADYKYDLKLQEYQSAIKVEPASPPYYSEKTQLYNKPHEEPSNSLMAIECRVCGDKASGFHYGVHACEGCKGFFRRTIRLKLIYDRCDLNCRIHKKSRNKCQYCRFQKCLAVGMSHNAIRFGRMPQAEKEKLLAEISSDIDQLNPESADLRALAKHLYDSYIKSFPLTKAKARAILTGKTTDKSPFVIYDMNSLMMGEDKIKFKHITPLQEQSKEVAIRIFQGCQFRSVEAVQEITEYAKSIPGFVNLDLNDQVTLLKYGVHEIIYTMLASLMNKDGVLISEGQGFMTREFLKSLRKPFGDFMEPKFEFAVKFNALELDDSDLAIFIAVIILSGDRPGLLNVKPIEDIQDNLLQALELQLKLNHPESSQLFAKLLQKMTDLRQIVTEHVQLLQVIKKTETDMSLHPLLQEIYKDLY

Row | SMILES | activation (% of partial agonist control) | activation (% of full agonist control)
1 | O=C1CC(N2CCN(Cc3ccc4c(c3)OCO4)CC2)C(=O)N1Cc1ccc(N2CCCC2=O)cc1 (configuration not stated) | 91.6% (active) | 41.4%
2 | CCOc1cccc(/C(O)=C2/C(=O)C(=O)N(Cc3ccco3)C2c2ccncc2)c1 (configuration not stated) | 91% (active) | 41.1%
3 | Cc1ccc(C)c(S(=O)(=O)NCC(c2ccco2)N2CCc3ccccc3C2)c1 (configuration not stated) | 64.3% (inactive) | 29%
4 | Cc1cccn2c(CN3CCNC(=O)CC3)c(C(=O)N(C)CCc3ccccc3)nc12 | 80.3% (inactive) | 36.3%
5 | O=C(NCCCn1ccnc1)C(=O)NCC(c1ccco1)N1CCN(c2ccccc2)CC1 (configuration not stated) | 62.9% (inactive) | 28.4%
6 | Cc1ccc2[nH]c(=O)c(CN(Cc3cccs3)Cc3nnnn3CC3CCCO3)cc2c1 (configuration not stated) | 97.6% (active) | 44.1%
